# An excerpt weighted towards active compounds, which were near 2.4% of everything screened.
# D2 antag = antagonizes the human D2 dopamine receptor; HEK293 TREx D2 cells, calcium flux, dopamine EC80; 2% of 340,000 active; P14416; inhibition, % at 10 µM; in the data active = inhibition above about 30%; inactive = below that, where a call was filed
# Target sequence (P14416 whole entry, looked up): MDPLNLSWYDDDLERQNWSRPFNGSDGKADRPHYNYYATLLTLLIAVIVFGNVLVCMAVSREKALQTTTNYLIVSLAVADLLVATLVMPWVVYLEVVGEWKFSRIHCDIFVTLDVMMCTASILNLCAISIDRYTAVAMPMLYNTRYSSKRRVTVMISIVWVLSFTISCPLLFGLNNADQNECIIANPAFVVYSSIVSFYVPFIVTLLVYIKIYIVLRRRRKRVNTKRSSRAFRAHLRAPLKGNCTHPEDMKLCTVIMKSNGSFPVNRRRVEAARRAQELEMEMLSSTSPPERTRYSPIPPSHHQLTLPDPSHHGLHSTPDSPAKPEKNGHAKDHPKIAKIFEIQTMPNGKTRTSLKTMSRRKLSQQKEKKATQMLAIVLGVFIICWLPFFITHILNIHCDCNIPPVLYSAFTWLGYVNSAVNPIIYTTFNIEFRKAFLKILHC
#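 Dopamine at EC80 is the agonist stimulus; test compounds precede it by 180 s. Calcium flux read kinetically in a force-coupled, inducible HEK293 T-REx D2 cell line.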
# D2 PAM-1 = positive allosteric modulators of human D2 dopamine receptor; P14416; DiscoveRx D2 beta-arrestin cells, luminescence, 90 min; 100% = 57 uM dopamine signal; potentiation, % (concentration not given with the values); 0.23% of 360,000 active; AID 624464; in the data active = potentiation above about 50%; inconclusive = mostly about 30% to 49%
#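 PathHunter beta-arrestin assay in DiscoveRx D2 cells. Compounds were added with an EC20 of dopamine (50 nM final) for 90 min at 37 deg C. Luminescence was read 1 h after detection reagent, with 57 uM dopamine as the EC100 control.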
# D2 ag-1 = agonists of human D2 dopamine receptor (beta-arrestin). P14416. DiscoveRx PathHunter D2 beta-arrestin, luminescence, 90 min; 100% = 57 uM dopamine signal. activation, % (test concentration not listed). AID 624465. 0.084% of 360,000 active; in the data active = activation above about 40%; inconclusive = between about 15% and that limit
#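 Agonist mode: compounds alone added to overnight-plated D2 PathHunter cells for 90 min at 37 C, with 57 uM final dopamine (EC100) defining full response. Beta-arrestin recruitment detected by chemiluminescent reagent, read after 1 h at ambient temperature.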
# D2 PAM-2 = positive allosteric modulators of human D2 dopamine receptor; P14416; HEK293 T-REx D2, calcium flux, EC20 dopamine potentiation; potentiation, % at 10 µM; 0.34% of 340,000 active; AID 485347;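 active = potentiation over 3 SD above the plate norm, cut at about 30% in these data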
#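 Using a no-wash calcium dye in inducible, force-coupled HEK293 Trex cells expressing D2, we tracked fluorescence each second for 180 s after compound, then for 180 s after EC20 dopamine to detect augmented signalling.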
# D2 ag-2 = D2 dopamine receptor (human) agonism | HEK293 T-REx D2 cells, calcium flux agonist mode | activation, % at 2 µM | 0.53% of 340,000 active | AID 485358;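 active = activation over 3 SD above normal in the single-dose calcium agonist read, cut at about 30% in these data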
#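 In this primary screen, compounds producing a positive calcium signal within 180 s of addition to tetracycline-induced, force-coupled HEK293 Trex D2 cells are flagged; cells are dye-loaded with a no-wash calcium kit beforehand.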
# D3 arrestin ag = activates human D3 dopamine receptor beta-arrestin recruitment; DiscoveRx D3 beta-arrestin cells, luminescence, 90 min; shares compounds with D2 ag-2; Potency, µM (series often up to 76.9 µM), most hits filed as activators; 4% of 2,300 active; also: nearly all actives have a fitted effect of over 70% in size
# D2 ag-3 = activates human D2 dopamine receptor in D3 counterscreen; 5.9% of 2,300 active; DiscoveRx PathHunter D2 beta-arrestin, luminescence, 90 min; response scale: percent relative to full dopamine signal; Potency, µM (doses to about 76.9 µM), most hits filed as activators; shares compounds with D2 ag-2; also: nearly all actives have a fitted effect of over 70% in size
# A number is an active result; 0 = inactive; ? = inconclusive; - = not tested or not shown. Unless noted, calls follow the shape of the dose curve; as a rule, active = well fitted activation curve with a large enough effect; inconclusive = small, poorly fitted or top-dose-only effect; inactive = flat fitted curve, though single readings scatter.
SMILES,D2 antag,D2 PAM-1,D2 ag-1,D2 PAM-2,D2 ag-2,D3 arrestin ag,D2 ag-3
CCOC(=O)c1cccc(NC(=O)CSc2ncc3c(n2)-c2ccc(Cl)cc2N(Cc2ccccc2)S3(=O)=O)c1,-,-,-,0,0,-,-
COc1cc(CCCN[C@H](CN)Cc2ccccc2)cc(OC)c1OC,0,0,0,0,0,-,-
O=C(CCCCn1c(=O)c2ccccc2n(CC(=O)Nc2ccc(F)cc2F)c1=O)NCCc1ccccc1,-,-,-,0,0,-,-
Cc1ccc(-n2ncc3c(NC4CCCCC4)ncnc32)cc1,-,-,-,0,0,-,-
Cc1ccc(-n2ncc3c2CC(C)(C)CC3NC(=O)CN2CCCC2=O)cc1 (stereo not given),0,0,0,0,0,-,-
COc1cc(C=NCC2OCCc3ccccc32)cc(OC)c1 (stereo not given),0,0,0,0,42,0,0
CC1CCCCN1Cc1ccc(-c2nnn(CC(=O)NC3CCCCC3)n2)cc1 (stereo not given),0,0,0,0,50,0,0
CCOC(=O)N1CCC(N2CCN(Cc3ccc(F)c(F)c3)C(CCO)C2)CC1 (stereo not given),0,0,0,0,40,0,0
COc1ccc(NC(=O)Cc2cccs2)cc1S(=O)(=O)N1CCCCC1,-,0,0,-,-,-,-
CCCCN(CC)CCCNC(=O)CC1Oc2ccccc2NC1=O (stereo not given),87,?,53,0,81,?,50µM
Cc1cc(NC(=O)C(=O)NCCN2CCN(C(=O)c3cccs3)CC2)ccc1Br,0,0,0,0,0,0,0
COc1ccc(-c2cc3ccccc3n2CC(O)Cn2nc(C)cc2C)cc1 (stereo not given),0,0,0,0,0,-,-
Clc1cccc(Cl)c1CN1CCN(c2ncccn2)CC1,46,0,?,0,55,0,?
O=C(c1ccc(N2CCOCC2)c([N+](=O)[O-])c1)N1CCN(Cc2ccccc2)CC1,0,0,0,0,60.1,0,0
CCNc1nc(C#N)nc2c1ncn2-c1cc(F)cc(F)c1,0,-,-,0,0,0,0
NC(=O)NC(=O)COC(=O)[C@H](Cc1ccccc1)NC(=O)c1cccs1,0,0,0,0,0,0,0
COc1ccc(C=NCC2OCCc3ccccc32)cc1OC (stereo not given),0,0,0,0,47,0,0
CCOC(=O)C1(CC2CC2)CCN(Cc2cnc(N(C)C)s2)CC1,68,0,0,0,75,0,0
CCC(C)N(CCNC(=O)c1ccc2c(c1)NC(=O)c1ccccc1S2)C1CCCCC1 (stereo not given),-,0,0,0,-,0,0
CCOC(=O)C(NCCc1ccccc1)(NC(=O)CC)C(F)(F)F (stereo not given),0,0,0,0,0,0,0
CCc1ccc(OCC(=O)N(Cc2ccco2)Cc2ccco2)cc1,-,-,-,0,0,-,-
Cc1cc(C)c(NC(=O)CN2C(=O)c3cccnc3Oc3ccc(C)cc32)c(C)c1,-,-,-,0,0,-,-
Cc1cccc(N2C(=O)C(Cl)=C(Nc3c(C)n(C)n(-c4ccccc4)c3=O)C2=O)c1C,0,0,0,0,0,-,-
COc1ccccc1NC(=O)N1CCN(C)CC1,0,0,0,0,0,-,-
Cc1ccc(C2=CC(=O)CC(C)(C)C2)cc1,0,0,0,0,0,-,-
SMILES,D2 antag,D2 PAM-1,D2 ag-1,D2 PAM-2,D2 ag-2,D3 arrestin ag,D2 ag-3
Cc1cccc(C(=O)NC(=S)NNC(=O)Cc2ccccc2)c1,0,0,0,0,37,0,0
COc1cccc(C(=O)O[C@H]2[C@H](C)NS(=O)(=O)[C@H]3C[C@@H]4C=C[C@]23O4)c1,0,0,0,0,0,0,0
COc1ccccc1N1CCN(C2CCC(C)CC2)CC1 (stereo not given),0,0,0,0,0,-,-
COc1cccc(-c2cccc(NC(=O)C3CCN(Cc4ccc(C)o4)CC3)c2)c1,0,0,0,0,0,-,-
Cc1ccc(NC(=O)Cn2c(=O)n(CCCCC(=O)NCc3ccc4c(c3)OCO4)c(=O)c3ccccc32)cc1,-,-,-,-,0,-,-
O=C(NCCSc1c[nH]c2ccccc12)c1c(F)cccc1F,0,0,0,0,0,-,-
COc1cccc(NC(=O)Cn2c(=O)n(Cc3ccc(C(=O)NCc4ccc5c(c4)OCO5)cc3)c(=O)c3ccccc32)c1,-,-,-,0,0,-,-
CCOc1cc(N2CCOCC2)c(OCC)cc1NC(=O)COc1cccc(CC)c1,0,0,0,0,0,0,0
Cc1ccc(S(=O)(=O)c2cn(CC(=O)Nc3ccc4c(c3)OCO4)c3ccc(F)cc3c2=O)cc1,-,-,-,0,-,-,-
OC(COc1ccccc1)CN1CCN(c2ncccn2)CC1 (stereo not given),39,0,0,0,0,0,0
COc1ccc(N2CCN(C(=O)CCCNC(=O)Cn3cnc4sc(C)c(C)c4c3=O)CC2)cc1,0,0,0,0,44,0,0
Cc1ccc(N2CC3=C(C2=O)C(c2ccc(Br)cc2)NC(=O)N3C)cc1 (stereo not given),-,-,-,0,0,-,-
CCCn1c(-c2ccc(OC)cc2)nc2ccccc21,0,0,0,0,0,0,?
Cc1cccc(N2CCN(C(=O)c3cc4ccc5cccnc5c4[nH]3)CC2C)c1 (stereo not given),-,-,-,0,0,-,-
CCCCNC(=S)N(C)/N=C/c1c(F)cccc1F,0,0,0,0,0,-,-
O=C(O)CCn1cc(-c2ccc(F)cc2)nc1-c1ccncc1,-,0,0,-,-,0,0
CC(=C/c1ccccc1)/C=N/NC(=O)c1ccc2nc[nH]c2c1,0,0,0,0,0,-,-
COc1ccc(CC(=O)Nc2ccc(S(=O)(=O)NC(C)C)cc2)cc1,-,0,0,-,-,0,0
CC1(C)CC(O)(CNCc2ccc3c(c2)OCO3)CCO1 (stereo not given),88,0,?,0,70,0,?
COc1ccc(NC(=O)c2ccc(CN3CCN(c4ccccc4)CC3)cc2)cc1,82,0,?,0,86,0,14µM
COC(CNC(=O)Cn1nc(Cc2ccncc2)c2ccccc2c1=O)OC,0,0,0,0,0,0,0
COc1cc(OC)c2c(-c3ccccc3)cc(=O)oc2c1C(CC(=O)N1CCN(c2ccccc2)CC1)c1ccc2c(c1)OCO2 (stereo not given),0,-,-,0,0,-,-
Oc1cc2c(c(Cl)c1O)CCNCC2c1ccccc1 (stereo not given),-,0,0,-,-,-,-
O=C(Nc1ccnn1C1CCN(CCCc2ccccc2)CC1)c1ccccc1Cl,87.7,0,?,0,79.5,0,?
Cc1cc(=O)oc2cc(OC(C)C(=O)Nc3nccs3)ccc12 (stereo not given),-,0,0,-,-,0,0
